# According to paper PMC4552634, “A New Set of Chemical Starting Points with Plasmodium falciparum Transmission-Blocking Potential for Antimalarial Drug Discovery” (PLoS ONE, 2015):
# Like-named read-outs stand apart in the source and are kept apart here. The campaign covered roughly 13,000 compounds. About 3,200 (25%) showed an effect of 50% or more. Some of the results follow.
# System: P. falciparum stage V gametocytes
# Parameters: BacTiter-Glo ATP luminescence viability of purified stage V gametocytes in 384-well plates, per cent inhibition versus DMSO
# Conditions: 48 h, 5 µM, inhibitor
Structure (SMILES),% Inhibition,% Inhibition (% Inhibition)
O=C(c1cc(C(=O)NCc2ccc(Cl)cc2)c(=O)n(Cc2ccc(Cl)cc2)c1)c1cc(Cl)ccc1O [TCMDC-124339],-61.86%,–
NC(N)=NN=Cc1cc2ccccc2c2ccccc12 [TCMDC-137671],48.28%,–
CCc1ccc(NC(=O)c2cccc(CN3CCCN(Cc4cccc(O)c4)CC3)c2)cc1 [TCMDC-135989],-33.27%,–
Cc1cccc2[nH]c(-c3cccc(-c4cccc(NC(=O)Nc5cccc(C#N)c5)c4)c3)nc12 [TCMDC-133194],-35.1%,–
COc1ccc(-c2ccc(NC(=O)c3cccc(F)c3)cc2)cc1CN1CCCN(C)CC1 [TCMDC-132528],79.48%,–
CC(C)c1sc(N2CCN(C)CC2)nc1C(=O)Nc1ccc(F)cc1C(F)(F)F [TCMDC-134300],32.87%,–
COCCNCc1cccc(-c2cc3nccc(Nc4ccc(Oc5ccccc5)cc4)c3cc2Cl)c1 [TCMDC-138461],14.84%,–
COc1ccc2ccccc2c1CCCCN1CCN(CC(c2ccc(F)cc2)N2CCN(C(C)C)CC2)CC1 (stereo not drawn) [TCMDC-134847],46.9%,–
O=S(=O)(c1ccc(OCc2ccc(Cl)cc2)cc1)c1cc2c(c(-c3ccc(F)cc3)c1)CCN(CC1CC1)CC2 [TCMDC-135736],93.21%,–
Cc1cc(C(=O)NC2CCN(CC3(c4ccc(Cl)cc4)CCC3)CC2)on1 [TCMDC-124833],85.33%,–
Cc1cc(N[C@@H](CC(C)C)C(=O)NC2CCCC2)nc(NCc2ccccc2C)n1 [TCMDC-134908],-12.42%,–
CCc1nc2c(N)nc(N)nc2nc1-c1ccc(OC)cc1 [TCMDC-132107],7.623%,–
Clc1cc2c(Nc3ccc(Oc4ccccc4)cc3)ccnc2cc1-c1ccc(CNCCN2CCOCC2)o1 [TCMDC-138464],21.03%,–
Cc1c(NCCCNCc2cc(Cl)cc(Cl)c2Cl)[nH]c2ccccc2c1=O [TCMDC-139498],-59.03%,–
CCOc1cc(C(=O)Nc2ccc3nc(N4CCN(C)CC4)cc(C)c3c2)cc(OCC)c1OCC [TCMDC-123589],-11.34%,–
O=C(Nc1cccc(Cl)c1)c1cc2ccccc2cc1O [TCMDC-124171],9.946%,–
Cc1ccc2nc(C)cc(NN=Cc3ccccc3F)c2c1 [TCMDC-142065],60.82%,–
O=C(NCCCCN1CCC(c2ccc3c(c2OCC2CC2)CCCC3)CC1)c1ccc(NC(=O)c2ccc(Cl)cc2)cc1 [TCMDC-138584],71.88%,–
COc1ccc(CN(C2CC2)C(C)C(=O)c2[nH]c(C)c(C(C)=O)c2C)cc1 (stereo not drawn) [TCMDC-125037],53.61%,–
Cc1nc(N)nc(N)c1CCCOc1ccc(Br)cc1 [TCMDC-138068],-19.95%,–
O=c1cc(NCCCNCc2ccc(Cl)c(Cl)c2)[nH]c2ccc(Oc3ccccc3)cc12 [TCMDC-139409],3.988%,–
CN1CCN(c2ccc(-c3cccc(NC(=O)c4cccc([N+](=O)[O-])c4)c3)nn2)CC1 [TCMDC-125452],-8.078%,–
CCOC(=O)c1ccc(NC(=O)N[C@@H](Cc2ccc(O)cc2)C(=O)NC2CCN(Cc3ccc4c(c3)OCO4)CC2)cc1 [TCMDC-135257],-19.76%,–
CN(N=Cc1ccccc1)C(N)=NCCCC#Cc1cccc(CN2CCCC2)c1 [TCMDC-136886],99.7%,–

Structure (SMILES),% Inhibition,% Inhibition (% Inhibition)
O=C(CN1CCCC1)Nc1cccc(C(=O)Nc2cccc(C(F)(F)F)c2)c1 [TCMDC-124512],78.8%,–
CCC(C)NC(=O)Nc1ccc(-c2cccc(-c3nc4ccc(C(F)(F)F)cc4[nH]3)c2)cc1 (stereo not drawn) [TCMDC-133240],1.328%,–
CCCCCCCn1c2c(c(=N)c3c1CCC3)CCCC2 [TCMDC-125606],41.76%,–
CC(C)COc1ccc(Cl)cc1Cc1ccc(-c2nc3c(F)c(F)ccc3[nH]2)o1 [TCMDC-136562],72.75%,–
COc1cc2nccc(Nc3ccc4c(cnn4Cc4cccc(F)c4)c3)c2cc1OC.Cl [TCMDC-138105],-72.46%,–
CCOc1ccc(Br)cc1/C=C/C(=O)Nc1ccc2c(c1)CCCN(C)C2 [TCMDC-134049],5.79%,–
CC(C)C[C@H](NC(=O)c1ccc(OCCN2CCOCC2)cc1)C(=O)N[C@H](/C=N/N1CCN(C)C1=O)CCc1ccccc1 [TCMDC-136154],6.527%,–
CC(C)(C)c1nn(-c2ccccc2)c2[nH]c(=O)c(CNC3CCCCC3)cc12 [TCMDC-123551],7.742%,–
COc1ccc(Cn2c(N3CCN(S(=O)(=O)c4ccc(OC)cc4)CC3)nc3c2c(=O)n(CC2CC2)c(=O)n3CC2CC2)cc1 [TCMDC-138935],-17.86%,–
CN(C)Cc1ccc2cc(NC(=O)c3ccc(-c4ccc(Cl)cc4)cc3)ccc2n1 [TCMDC-134644],5.45%,–
Cc1cc(NCCc2ccccc2)nc(/N=C(\N)Nc2cccc([N+](=O)[O-])c2)n1 [TCMDC-138371],3.581%,–
Cc1cc(C)cc(NC(=S)NCCCCN2CCN(c3cccc(Cl)c3)CC2)c1 [TCMDC-124057],38.25%,–
COc1ccc(NC(=O)Nc2cccc(-c3cccc(-c4nc5c(C)cccc5[nH]4)c3)c2)cc1 [TCMDC-133247],-12.94%,–
COc1ccc2ncc(F)c(CCN3CC[C@@H](CNCc4nc5c(cc4C)SCC(=O)N5)C3)c2n1 [TCMDC-136056],97.91%,–
COc1cc(C=C(C2=NC(=O)CS2)c2nc3cccnc3n2C)ccc1O [TCMDC-135917],-7.7%,–
CC(C)(C)C(C)(C)Cc1ccc(O)c(CN2CCN(c3ccccc3)CC2)c1 [TCMDC-125678],-31.97%,–
Cc1ccc(NC(=O)Nc2ccc(Cl)c(C(F)(F)F)c2)cc1-c1ccc(C(=O)NCCN2CCOCC2)cc1 [TCMDC-133589],4.722%,–
O=C(NC(c1ccccc1)c1ccc2cccnc2c1O)c1ccccc1 (stereo not drawn) [TCMDC-123701],103.7%,–
Cc1[nH]c(C)c(-c2ccc(-c3ccc(Cl)cc3)nc2)c(=O)c1Cl [TCMDC-136301],72.82%,–
CCCC(C)Nc1nc(C)cc(N[C@@H](CC(C)C)C(=O)NCc2cccc(F)c2)n1 (stereo partly drawn) [TCMDC-134768],-55.2%,–
CCn1c(Cc2ccccc2)nnc1SCC(=O)N1c2ccccc2Sc2ccccc21 [TCMDC-124373],-22.31%,–
O=C(Nc1cccc(-c2cccc(-c3nc4ccccc4[nH]3)c2)c1)NC1CC1c1ccccc1 (stereo not drawn) [TCMDC-133253],–,-2.475%
O=C(NNC(=O)c1ccc(CN2CCC(c3nc4ccccc4[nH]3)CC2)cc1)Nc1ccc(Oc2ccccc2)cc1 [TCMDC-135310],0.2458%,–
COc1ccc(C(C(=O)NC2CCN(C[C@H](O)c3ccnc4ccc(OC)cc34)CC2)N2CCN(c3ccc(Cl)c(Cl)c3)CC2)cc1 (stereo partly drawn) [TCMDC-141101],14.7%,–
